# Columns and labels:
# Details in all cases: concentration: 1 μM, replicates: in singlicate; n = 1
# CHEK2 = system: CHEK2
# CIT = system: CIT
# CLK1 = system: CLK1
# CLK2 = system: CLK2
# CLK3 = system: CLK3
# CLK4 = system: CLK4
# CSF1R-autoinhibited = system: CSF1R-autoinhibited
# CSF1R = system: CSF1R
# CSK = system: CSK
# CSNK1A1L = system: CSNK1A1L
# CSNK1A1 = system: CSNK1A1
# CSNK1D = system: CSNK1D
# CSNK1E = system: CSNK1E
# CSNK1G1 = system: CSNK1G1
# CSNK1G2 = system: CSNK1G2
# CSNK1G3 = system: CSNK1G3
# CSNK2A1 = system: CSNK2A1
# CSNK2A2 = system: CSNK2A2
# CTK = system: T1, CTK
# T1 construct: gene MATK
# DAPK1 = system: DAPK1
# 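Further: KINOMEscan kinase panel screen.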
SMILES,%Inh (CHEK2) [%],%Inh (CIT) [%],%Inh (CLK1) [%],%Inh (CLK2) [%],%Inh (CLK3) [%],%Inh (CLK4) [%],%Inh (CSF1R-autoinhibited) [%],%Inh (CSF1R) [%],%Inh (CSK) [%],%Inh (CSNK1A1L) [%],%Inh (CSNK1A1) [%],%Inh (CSNK1D) [%],%Inh (CSNK1E) [%],%Inh (CSNK1G1) [%],%Inh (CSNK1G2) [%],%Inh (CSNK1G3) [%],%Inh (CSNK2A1) [%],%Inh (CSNK2A2) [%],%Inh (CTK) [%],%Inh (DAPK1) [%]
Cl.NC(=O)c1cccc(Nc2nccc(Nc3ccc(Oc4cccc(Cl)c4)c(Cl)c3)n2)c1 [GW659008],0,19,13,0,10,17,22,14,17,16,1,5,8,0,0,17,15,19,2,0
O=S(=O)(c1ccc(-c2ccnc3[nH]ccc23)cc1)N1CCCC1 [GSK846226],15,36,63,45,57,41,0,17,10,2,0,7,41,5,0,37,4,6,0,58
COc1ccc(CNC(=O)NC2CCN(c3ccnc(Nc4cc(OC)c(OC)c(OC)c4)n3)C2)cc1 (stereo not shown) [GSK1379748],47,20,11,0,0,0,17,13,0,0,0,0,14,0,0,23,6,9,0,0
C[C@@H]1CCCCN1c1cc(-c2ccc3c(N)n[nH]c3c2)nc(N)n1 [GSK2258759],12,36,12,0,0,13,13,2,2,0,0,39,35,6,0,26,6,76,0,18
Clc1cc(Cl)cc(Nc2ccnc(Nc3cc(Cl)cc(Cl)c3)n2)c1 [GSK175726],0,22,17,36,22,38,0,3,0,0,0,17,57,22,0,9,4,89,0,11
Cc1cccc(-c2nc(-c3ccc(S(C)(=O)=O)cc3)sc2-c2ccnc(NCCc3ccccc3)c2)c1,0,0,8,2,12,1,1,72,2,0,0,1,8,5,1,0,0,28,0,0
COc1ccc(Nc2nccc(NCCNC(=O)Nc3ccccc3F)n2)cc1 [GSK1379901],0,0,32,0,100,29,0,11,3,0,0,7,99.4,7,0,25,0,2,0,0
COc1ccc(Nc2nccc(-c3cccc(NC(=O)c4cc5cc(F)ccc5[nH]4)c3)n2)cc1 [GSK1229782],37,44,33,0,12,28,57,10,0,20,0,37,33,13,17,32,8,27,0,0
Cn1cncc1-c1ccc2ncnc(Nc3ccc(OCc4ccccc4)cc3)c2c1 [GW320571],0,6,23,57,100,32,0,0,0,22,0,20,99.4,0,15,19,26,15,0,0
COc1ccccc1CNC(=O)c1cc(C(=O)c2ccccc2C)c[nH]1 [GSK364507],0,9,17,0,0,9,0,11,0,20,0,28,20,15,0,9,0,100,0,0
Cc1cc(N2Cc3ccccc3C2)nc(Nc2ccc(S(=O)(=O)N3CCOCC3)cc2)n1.Cl [GSK1669917],0,0,9,0,1,11,0,4,0,0,0,0,4,0,0,19,2,7,0,0
